# Experimental data published in PubChem BioAssay AID624351 (Southern Research Specialized Biocontainment Screening …, 2012).
# The whole screen tested about 2,400 compounds, of which about 1,400 (58%) were called active. The set was probably picked from earlier hits. The list shows a part of the results. A number with no mark means an inactive call.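 How the source made its calls: active means inhibition of 30% or more at any tested dose; inconclusive means primary hits over the limit that were never retested; inactive means the rest.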
# Assay: coupled detection enzyme interference, dose response, artefact control for MgcRacGAP inhibitor project, biochemical, coupled enzyme counter-screen (AID 624351);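 further: signal is the ADP detection kit reading of free GDP without any GAP enzyme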;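 on inhibition: 0% = median positive control wells and 100% = median negative control wells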
# Conditions: ADP Hunter coupled enzyme counter-screen, fluorescence, no MgcRacGAP; series mostly up to 80 µM; inhibition: at the top concentration
Structure (SMILES),IC50,inhibition
O=c1[nH][nH]cc1C=Nc1ccc(Cl)cc1Cl,–,2.11%
O=C1SC(c2ccccc2)=C/C1=C\N1CCCCC1,51 µM (active),–
O=C(c1ccc(Cl)c(S(=O)(=O)N2CCCCCC2)c1)N1CCN(c2ccc(O)cc2)CC1,34.3 µM (active),–
COc1ccc(-n2nc3c(c2NC(=O)CCCCl)CSC3)cc1,–,3.42%
Cc1[nH]c2ccccc2c1N=Nc1c(C)n(C)n(-c2ccccc2)c1=O,40.2 µM (active),–
Cc1ccc(NC(=O)CCC(=O)N/N=C/c2ccc(O)cc2)cc1,51.5 µM (active),–
COc1ccc(NC(=O)c2cccc(-c3ccc(O)cc3)c2)cn1,41.2 µM (active),–
CCn1c(C)nc2cc(C(=O)N/N=C/c3ccc(O)cc3)ccc21,81.6 µM (active),–
CCN(Cc1ccccc1)c1ccc(/C=N/N2CCOCC2)cc1,57.8 µM (active),–
CC1CCC/C(=C\c2ccc(O)cc2)C1=O (configuration not stated),22.3 µM (active),–
CN1C(=O)/C(=C/C=C2\SCCN2C)N(C)C1=S,26.6 µM (active),–
C/C(=N\NC(=O)c1cccc(N/N=C(\C)c2cc(O)ccc2O)c1)c1cc(O)ccc1O,75.5 µM (active),–
CCn1c(=O)c(C(=O)CN(C)Cc2cccc(OC)c2OC)c(N)n(Cc2ccccc2)c1=O,–,26.9%
Cc1cc(C)c(OCCCCN(C)Cc2ccccc2)c(C)c1,–,14.7%
COc1cc(/C(C)=N\NC(=O)CSc2nc3ccccc3n2C)ccc1O,39.3 µM (active),–
CC1(C)CC(=O)C(C=Nc2ccc(O)cc2)=C(O)C1,17.4 µM (active),–
O=C1NC(=S)NC1=Cc1ccco1,–,-13.6%
NNc1ccc([N+](=O)[O-])c2[nH][nH]c(=O)c12,–,-1.61% [at 10 µM]
COc1cc(/C=N/NC(=O)C(=O)N2CCCC2)ccc1O,40.8 µM (active),–
COc1ccc(CNCC(=O)Nc2ccccc2-n2cccc2)cc1,–,8.24%
O=[N+]([O-])/C=C/c1cc2ccccc2[nH]1,–,0.62%
CSc1nc(=S)c2[nH]c(=S)[nH]c2[nH]1,–,13.2%
Brc1ccccc1OCCCCCN1CCOCC1,–,15.5%

Structure (SMILES),IC50,inhibition
COc1ccc(NC(=S)NCC2CCN(c3ccc(OC)cc3)C2)cc1 (configuration not stated),52.5 µM (active),–
CC1(C)C2CCC(CN=C(N)CSS(=O)(=O)O)C1C2 (configuration not stated),–,4.39%
O=C(C[n+]1ccccc1)N/N=C/c1ccc(O)cc1,81.2 µM (active),–
CCCCn1c(=S)[nH]c2c(=O)n(C)c(=O)n(C)c21,15.6 µM (active),–
COc1cc(/C=N\NC(=O)CNC(=O)C2COc3ccccc3O2)ccc1O (configuration not stated),35.8 µM (active),–
O=C(NC(=S)N1CCN(c2ccc(O)cc2)CC1)c1ccco1,38.7 µM (active),–
O=C1CC(c2ccccc2)CC(O)=C1C=Nc1ccc(O)cc1 (configuration not stated),28.9 µM (active),–
CC(=O)Nc1ccc2sn(-c3ccccc3)c(=O)c2c1,–,16.6%
Nc1ccc(OCc2ccco2)cc1,58.6 µM (active),–
C=CCc1c(C)nc(-c2ccccc2)nc1Nc1ccc(O)cc1,41.3 µM (active),–
OC(CON=C1c2ccccc2-c2ccccc21)CN1CCNCC1 (configuration not stated),–,25.3%
Cc1ccc(Nc2n[nH]c(=S)s2)cc1,50.6 µM (active),–
COc1cc(/C=N\NC(=O)C2CC3C=CC2C3)ccc1O (configuration not stated),23.9 µM (active),–
COc1cc(CNc2ccc3[nH]c(=O)[nH]c3c2)ccc1OCc1ccccc1F,–,15.4%
Cc1ccc(-n2sc3ccccc3c2=O)cc1,–,10.3%
COC(=O)/C(=C/Nc1ccc(O)cc1)[N+](=O)[O-],23.9 µM (active),–
Cc1[nH]c2ccccc2c1/C=N\NC(=O)CNc1ccc2c(c1)OCO2,–,16.3%
O=C1CCCCC/C1=N/Nc1ccc(OCc2ccccc2)cc1,–,0%
Cc1nonc1C(=O)N/N=C/c1ccc(O)cc1O,72 µM (active),–
O=C(O)c1cccc(-n2sc3ccccc3c2=O)c1,–,15.8%
O=C(O)c1cc(O)c2c(c1)[C@@H]([C@H]1c3cc(C(=O)O)cc(O)c3C(=O)c3c(O[C@@H]4O[C@H](CO)[C@@H](O)[C@H](O)[C@H]4O)cccc31)c1cccc(OC3O[C@H](CO)[C@@H](O)[C@H](O)[C@H]3O)c1C2=O (some centres not stated),–,-39.8%
COc1ccc(NC(=O)c2ccc(NC(=O)CN3CCN(c4ccc(O)cc4)CC3)cc2)cc1,76.7 µM (active),–
O=C1C=CC(=O)c2c(O)c(N3CCN(CCO)CC3)c(Cl)c(O)c21,–,5.58%

Structure (SMILES),IC50,inhibition
CCN(CC)c1ccc(NC(=O)CCN2C(=O)c3ccccc3S2(=O)=O)c(C)c1,–,12.5%
CC(=O)OCCNc1cc(N2CCN(C)CC2)c2noc3c2c1C(=O)c1ccccc1-3,–,-4.34% [at 10 µM]
COc1cc(/C=C/C(=O)OCC(=O)NCCC2=CCCCC2)ccc1O,51.8 µM (active),–
COc1cc(/C=C2\SC(=Nc3ccccc3OC)NC2=O)ccc1O,25 µM (active),–
COc1cc(C=c2c3ccccc3n3c2cc(-c2ccccc2)[n+]3C)cc(OC)c1OC,–,2.94%
Oc1ccc(Cl)cc1C=Nc1ccc2c3c(cccc13)CC2,14.8 µM (active),–
COc1cc(/C=C2/C(=O)NN(c3ccc(Cl)cc3)C2=O)cc(Br)c1O,–,12.1%
COc1cccc(Nc2ccc(N3CCCCC3)cc2)c1OC,8.89 µM (active),–
COc1ccc(N=Nc2cc(OC)c(N)cc2OC)cc1,39.2 µM (active),–
Cc1cc(O)c(C)c(O)c1/C=N/NC(=O)c1cccnc1,77.5 µM (active),–
O=C1C=C(Nc2ccc(O)cc2)CC(c2ccco2)C1 (configuration not stated),17.8 µM (active),–
CCOc1cc(/C=N/NC(=O)c2ccc(NC(=O)C3CC3)cc2)ccc1O,83.2 µM (active),–
CN(C)CCCNCC(=O)c1c(-c2ccccc2)n(C)c2ccccc12,–,-1.7% [at 10 µM]
COc1cccc2[nH]c(C(=O)NN)c(N)c12,–,19.8%
CCCSC1=N/C(=C\C=C\c2ccco2)C(=O)S1,–,-4.75%
CC1(C)CC(=O)C(C(C2=C(O)CC(C)(C)CC2=O)c2cccs2)C(=O)C1 (configuration not stated),–,1.47%
CC1=NN(c2ccccc2)C(=O)C1/C=C1\NC(=S)NC1=O (configuration not stated),–,27.2%
COC(=O)C(C(=O)OC)C(C)C(C(=O)OC)C(=O)OC,–,4.32%
Oc1ccc(N2CCN(C(=S)NCCc3ccccc3)CC2)cc1,32.2 µM (active),–
C[n+]1c(-c2ccccc2)cc2c(=Cc3ccccc3)c3ccccc3n21,–,1.82%
CC(C(=O)N(C)Cc1ccccc1)N1CCN(C/C=C/c2ccccc2)CC1 (configuration not stated),–,18%
